D2 PAM-1 = Beta-Arrestin HTS for Positive Allosteric Modulators of the Human D2 Dopamine Receptor: Potentiators; D(2) dopamine receptor (Homo sapiens), P14416; DiscoveRx D2 beta-arrestin cells, luminescence, 90 min; 100% = 57 uM dopamine signal; potentiation, % (test concentration not listed); actives 0.23% (n = 360,000); in the data active = potentiation above about 50%; inconclusive = mostly about 30% to 49%
Target sequence (P14416 whole entry, looked up): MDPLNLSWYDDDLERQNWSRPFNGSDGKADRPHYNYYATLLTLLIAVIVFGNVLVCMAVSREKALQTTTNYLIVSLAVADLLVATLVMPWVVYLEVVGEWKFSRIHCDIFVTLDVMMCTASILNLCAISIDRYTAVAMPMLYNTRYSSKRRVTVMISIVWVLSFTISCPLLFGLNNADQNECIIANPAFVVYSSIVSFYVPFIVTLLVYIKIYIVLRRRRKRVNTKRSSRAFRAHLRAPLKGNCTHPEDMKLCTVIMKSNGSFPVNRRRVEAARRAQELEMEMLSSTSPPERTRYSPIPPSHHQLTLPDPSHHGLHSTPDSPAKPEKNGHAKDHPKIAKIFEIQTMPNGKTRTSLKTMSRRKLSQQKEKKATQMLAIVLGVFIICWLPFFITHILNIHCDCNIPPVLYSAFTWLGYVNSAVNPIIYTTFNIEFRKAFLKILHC
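PathHunter beta-arrestin assay in DiscoveRx D2 cells. Compounds were added with an EC20 of dopamine (50 nM final) for 90 min at 37 deg C. Luminescence was read 1 h after detection reagent, with 57 uM dopamine as the EC100 control.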
D2 ag-1 = Beta-Arrestin HTS for Positive Allosteric Modulators of the Human D2 Dopamine Receptor: Agonists; DiscoveRx PathHunter D2 beta-arrestin, luminescence, 90 min; 100% = 57 uM dopamine signal; actives 0.084% (n = 360,000); AID 624465, 2012; activation, % (test concentration not listed); in the data active = activation above about 40%; inconclusive = between about 15% and that limit
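DiscoveRx PathHunter D2 beta-arrestin cells (2,100/well) attached overnight, then compound-stimulated 90 min at 37 C in HBSS/10 mM HEPES/0.1% Tween-20 buffer; beta-galactosidase complementation read by luminescence after 1 h at ambient temperature. Dopamine 57 uM final (EC100) as control.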
D2 ag-2 = HTS Assay for Allosteric Agonists of the Human D2 Dopamine Receptor: Primary Screen for Agonists; HEK293 T-REx D2 cells, calcium flux agonist mode; activation, % at 2 µM; actives 0.53% (n = 340,000);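 active = activation over 3 SD above normal in the single-dose calcium agonist read, cut at about 30% in these data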; note: 0% is about no effect
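Agonism is scored from calcium flux in a force-coupled, inducible HEK293 cell line expressing D2, read kinetically for 180 s after compound addition against dopamine controls.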
D2 PAM-2 = HTS Assay for Positive Allosteric Modulators of the Human D2 Dopamine Receptor: Primary Screen for Potentiators | D(2) dopamine receptor (Homo sapiens), P14416 | actives 0.34% (n = 340,000) | potentiation, % at 10 µM | HEK293 T-REx D2, calcium flux, EC20 dopamine potentiation;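 active = potentiation over 3 SD above the plate norm, cut at about 30% in these data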; note: 0% is about no effect
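Potentiation of an EC20 dopamine calcium response measured kinetically over 180 s, after a preceding 180 s compound-only read flagging agonists. Cells: inducible Hek293 Trex D2 line, 4000/well, cultured overnight at 30 C before dye loading.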
D2 antagonist = HTS Assay for Allosteric Antagonists of the Human D2 Dopamine Receptor: Primary Screen for Antagonists; D(2) dopamine receptor (Homo sapiens), P14416; HEK293 TREx D2 cells, calcium flux, dopamine EC80; inhibition, % at 10 µM; actives 2% (n = 340,000); AID 485344, 2010; in the data active = inhibition above about 30%; inactive = below that, where a call was filed; note: 0% is about no effect
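Measurement of antagonist activity uses fluorescent calcium dye in inducible HEK293 T-REx D2 cells: 10 s baseline, compound addition with 180 s read, EC80 dopamine addition with a further 180 s read.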
Numbers without * were called inactive; ? = inconclusive; nt = no result shown. Only some compounds are listed: those with a hit (about 2.4% of all), similar ones and a draw of the others.

SMILES	D2 PAM-1	D2 ag-1	D2 ag-2	D2 PAM-2	D2 antagonist
CC(C)CCN1CCN(Cc2cccc3nonc23)CC1CCO (stereo unspecified)	-7	-2	1	-23	54*
Cc1ccc2c(c1)c1c3n2CCN(C(=O)c2ccc(C(F)(F)F)cc2)C3CCC1 (stereo unspecified)	nt	nt	-1	-4	nt
COC(=O)c1ccc(CNC(=O)c2ccc3c(c2)NC(=O)CS3)cc1	4	-4	0	-21	37*
O=C1c2ccccc2C(=O)N1CC1c2ccccc2CCN1S(=O)(=O)c1cnc[nH]1 (stereo unspecified)	21	1	1	-4	46*
O=C(O)c1ccc(N=Cc2c(O)ccc3ccccc23)cc1	3	6	39*	-15	-5
Cc1ccc(/C=N/NC(=O)CNC(=O)c2cccc([N+](=O)[O-])c2C)o1	-5	-6	1	38*	2
Cc1cccc(NC(=O)c2nc[nH]c2C(=O)N2CCc3ccccc3C2)c1	-25	-1	0	-28	86*
c1ccc(CN2CCC3(CCCc4ccccc43)CC2)cc1	-25	-1	0	-13	43*
CN1C(=O)c2ccccc2Sc2ccc(NC(=O)N3CCN(c4ccc(F)cc4)CC3)cc21	nt	nt	-1	1	nt
CCC(=O)Nc1ccc2c(c1)OCCO2	2	0	0	30*	8
COc1cc(C(CC(=O)Nc2ccc(Br)cn2)N2Cc3ccccc3C2=O)cc(OC)c1OC (stereo unspecified)	nt	nt	-1	3	nt
O=C1C=C(c2cc(F)ccc2F)C[C@@H](c2ccc(Cl)cc2)C1	-5	-6	-1	2	9
COc1ccc(C(=O)NNC(=O)CSc2nnc(-c3cccnc3)o2)cc1	2	0	0	42*	3
Cc1cccc(NC(=S)NC2CC3CCC(C2)N3Cc2ccco2)c1 (stereo unspecified)	-28	0	0	-20	39*
CCCN1CCC(Oc2cccc(C(=O)NCCc3ccccc3)c2)CC1	-6	-3	0	31*	-2
CC(C)OCc1cc(CN2CCN(c3ccccc3)CC2)c(O)c2ncccc12	nt	nt	-1	10	nt
COc1ccccc1N1CCN(C(CNS(=O)(=O)c2cccs2)c2cccnc2)CC1 (stereo unspecified)	-16	-3	6	-9	7
CCC(c1ccc(O)c(O)c1)C(CC)c1ccc(O)c(O)c1 (stereo unspecified)	16	59*	nt	nt	nt
Cc1nonc1C(=O)N/N=C/c1cccc(O)c1	-1	-5	-1	15	33*
CSc1ccc(CN2CCC(Oc3cccc(C(=O)N4CCCC4)c3)CC2)cc1	-20	-1	1	-13	-34
Cc1nc2ncnn2c(C)c1CCC(=O)N1CCN(c2cccc(Cl)c2)CC1	nt	nt	nt	0	nt
Cc1cc2ccccn2c1C(=O)c1ccc([N+](=O)[O-])o1	28	7	0	2	36*
CCc1ccc(NC(=O)c2cc(=O)c3ccc(C)c(C)c3o2)cc1	nt	nt	nt	-29	nt
CN(/N=C/c1cc([N+](=O)[O-])ccc1O)c1ccccc1	-18	-8	3	3	7
CC1CCN(c2ccc(C(F)(F)F)cc2N)CC1	-8	-1	0	0	8
SMILES	D2 PAM-1	D2 ag-1	D2 ag-2	D2 PAM-2	D2 antagonist
C/C(Cn1cnc([N+](=O)[O-])n1)=N\NC(=O)c1ccccc1	2	-1	-1	-9	-7
O=C(N/N=C\c1cn[nH]c1-c1ccccc1)c1ccc([N+](=O)[O-])cc1	-16	3	-1	-23	58*
O=C(C1CCN(S(=O)(=O)c2ccc(Br)s2)CC1)N1CCN(c2cccc(Cl)c2)CC1	nt	nt	1	5	nt
O=C(COC(=O)c1ccc(F)cc1F)NCCNC(=O)COC(=O)c1ccc(F)cc1F	-9	-2	0	0	0
O=C(c1ccsc1)N1CCCC(N2CCN(c3ccccc3F)CC2)C1 (stereo unspecified)	-31	1	12	-11	0
Cc1nnc(SCC(=O)NCCN2C(=O)CSC2=O)n1-c1ccccc1	4	0	0	5	47*
Cc1cc(C)c(S(=O)(=O)NCC(c2ccco2)N2CCOCC2)c(C)c1 (stereo unspecified)	nt	nt	0	-4	nt
Cc1ccc(C#N)c(SCCN2CCCCC2)n1	-21	-2	0	-10	34*
Oc1ccc(/C=N/N2CCCCC2)cc1O	-11	44*	nt	-3	nt
Cc1cc(=O)n2[nH]c(C)c(-c3ccc(Cl)cc3)c2n1	-24	-1	-2	-26	46*
N#CC1=C(N)S[C@H](C(=O)C23CC4CC(CC(C4)C2)C3)[C@H]1c1ccncc1	14	5	1	31*	4
O=C(COc1ccc2ccccc2c1)NNC(=O)Cc1ccccc1	-6	-1	0	1	-12
Nc1nonc1-n1nnc(C(=O)N/N=C/c2ccccc2Cl)c1CN1CCOCC1	-9	4	0	43*	4
O=C1CC(N2CCN(c3cccc(C(F)(F)F)c3)CC2)C(=O)N1c1ccccc1F (stereo unspecified)	-15	0	-1	1	33*
Cc1ccc(F)cc1NC(=O)CCOc1ccccc1	-6	0	-1	-6	32*
O=C1CC(N2CCN(c3ccccc3Cl)CC2)C(=O)N1c1ccccc1 (stereo unspecified)	-4	-2	0	4	-8
CC(=O)c1ccc2noc(-c3ccc(F)cc3)c2c1	59*	6	1	3	34*
COc1ccc(NC(=O)/C=C/c2cc(Br)ccc2OC)cc1	-43	-2	-1	-21	49*
CCN1C(C(=O)c2ccccc2)=C(OC(=O)c2ccccc2OC)c2ccccc2S1(=O)=O	nt	nt	3	9	nt
CCOC(=O)C1CCN(Cc2ccc(F)c(F)c2)CC1	-15	0	7	-9	6
CC[C@@H](C(=O)[C@@H](C)[C@@H](O)[C@H](C)CCc1ccc(C)c(O)c1C(=O)O)[C@H]1O[C@](CC)([C@H]2CC[C@](O)(CC)[C@H](C)O2)C[C@@H]1C	?	?	15	-20	49*
O=C(CSc1c2c(nc3cc(Cl)ccc13)CCCC2)N1CCN(c2ccccc2F)CC1	nt	nt	0	-3	nt
COc1cc(C(=O)NCC(=O)N/N=C/c2ccc(-c3ccc([N+](=O)[O-])cc3)o2)cc(OC)c1OC	4	5	-1	-4	-16
O=C1CSC(c2cccc([N+](=O)[O-])c2)N1Cc1ccccc1 (stereo unspecified)	-3	7	-1	-10	30*

Screening results (PubChem BioAssay)
